Source: PubChem BioAssay (EPA / NIEHS)
Records with an inconclusive call do not appear. Activity calls are given as the source filed them. Rule for the calls, unless noted: active = hit-call score of the fitted dose curve at least 0.9, where 1 is the maximum; inconclusive = response in the unintended direction; inactive = score below 0.9.

Columns and labels:
[1] = ATG_TCF_b_cat_CIS: Attagene CIS-FACTORIAL HepG2 Assay for human T-Cell-Factor with beta-catenin (TCF/b-cat) (AID 2282965; active = hit-call score of the fitted dose curve at least 0.9, where 1 is the maximum; inactive = score below 0.9); conditions: HepG2 TCF/beta-catenin cis-reporter transcription, actives raise or lower the signal
In short: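 HepG2 cells transiently transfected with cis-promoter-driven multiplexed reporter units; reporter mRNA measured 24 h after dosing by RT-PCR, FAM labelling, HpaI digestion and capillary electrophoresis. Bidirectional fitting relative to DMSO baseline.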

[2] = ATG_TAL_CIS: Attagene CIS-FACTORIAL HepG2 Assay for human TAL Basal Promoter (AID 2282966; active = hit-call score of the fitted dose curve at least 0.9, where 1 is the maximum; inactive = score below 0.9;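 note: background control endpoint measuring basal TAL promoter reporter mRNA not a specific factor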); conditions: HepG2 Attagene cis-factorial TAL promoter reporter; actives raise or lower the signal
In short: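 Steps: transfect HepG2 with multiple reporter transcription units; dose 24 h; isolate RNA, reverse-transcribe, PCR-amplify, label with 6-FAM, digest with HpaI; resolve by capillary electrophoresis. Bidirectional fitting against DMSO baseline.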

[3] = molecular target: Estrogen receptor (Homo sapiens) (UniProt P03372); test: ATG_ERa_TRANS: Attagene TRANS-FACTORIAL HepG2 Assay for human Estrogen Receptor alpha (ERa) (AID 2282970); conditions: HepG2 Attagene TRANS ERa GAL4 reporter, mRNA
Chain of Estrogen receptor (Homo sapiens) (P03372 whole entry, looked up, the tested form may be a part): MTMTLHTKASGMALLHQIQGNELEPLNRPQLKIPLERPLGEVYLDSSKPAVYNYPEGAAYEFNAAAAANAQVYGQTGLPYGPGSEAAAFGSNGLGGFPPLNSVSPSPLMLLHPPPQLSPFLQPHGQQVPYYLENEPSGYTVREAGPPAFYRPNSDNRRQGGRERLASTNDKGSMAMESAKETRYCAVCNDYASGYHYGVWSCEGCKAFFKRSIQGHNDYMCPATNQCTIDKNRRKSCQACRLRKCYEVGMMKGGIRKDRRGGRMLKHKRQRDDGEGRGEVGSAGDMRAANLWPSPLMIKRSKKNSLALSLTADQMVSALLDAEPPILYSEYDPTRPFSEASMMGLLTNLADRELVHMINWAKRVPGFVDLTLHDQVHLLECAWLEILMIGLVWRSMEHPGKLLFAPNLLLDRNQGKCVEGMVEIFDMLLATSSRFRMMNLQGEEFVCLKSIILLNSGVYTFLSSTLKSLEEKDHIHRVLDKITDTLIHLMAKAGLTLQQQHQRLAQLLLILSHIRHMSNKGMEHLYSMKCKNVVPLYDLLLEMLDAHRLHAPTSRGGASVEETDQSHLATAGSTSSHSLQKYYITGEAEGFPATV
In short: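 Multiplexed cell-based reporter format in HepG2: chimeric ERa-Gal4 protein drives GAL4-UAS reporter transcription. Fluorescent reporter mRNA quantified by capillary electrophoresis 24 hours after dosing; endpoint fitted as signal gain against DMSO.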

[4] = molecular target: X-box-binding protein 1 (Homo sapiens) (UniProt P17861); test: ATG_Xbp1_CIS: Attagene CIS-FACTORIAL HepG2 Assay for human X-box Binding Protein 1 (XBP1) (AID 2282972; active = hit-call score of the fitted dose curve at least 0.9, where 1 is the maximum; inactive = score below 0.9); conditions: HepG2 XBP1 cis-element reporter, Attagene multiplex; actives raise or lower the signal
Chain of X-box-binding protein 1 (Homo sapiens) (P17861 whole entry, looked up): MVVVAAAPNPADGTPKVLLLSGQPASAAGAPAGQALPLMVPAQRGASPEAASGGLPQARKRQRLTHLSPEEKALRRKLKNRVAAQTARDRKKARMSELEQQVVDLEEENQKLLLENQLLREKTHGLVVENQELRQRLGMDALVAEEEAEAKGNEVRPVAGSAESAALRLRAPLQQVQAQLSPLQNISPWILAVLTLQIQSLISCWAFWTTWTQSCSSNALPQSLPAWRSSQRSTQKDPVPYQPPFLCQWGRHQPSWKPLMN
In short: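 After a 24-hour chemical exposure of HepG2 cells carrying cis-regulated reporters, reporter mRNA levels are assessed. Quantification uses RT-PCR, 6-FAM labelling and capillary electrophoresis. Gain- or loss-of-signal is fitted against DMSO.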

[5] = ATG_GAL4_TRANS: Attagene TRANS-FACTORIAL HepG2 Assay for GAL4 (Internal Marker) (AID 2282976); conditions: HepG2 Attagene TRANS GAL4 internal marker reporter
In short: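 Liver HepG2 line bearing multiplexed GAL4-UAS reporter constructs; 24 h chemical treatment. Transcripts were quantified as fluorescent fragments on capillary electrophoresis after RT-PCR and HpaI cut, with activity fitted upward from DMSO.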

[6] = molecular target: Oxysterols receptor LXR-alpha (Homo sapiens) (UniProt Q13133); test: ATG_LXRa_TRANS: Attagene TRANS-FACTORIAL HepG2 Assay for human Liver X Receptor alpha (LXRa) (AID 2282980); conditions: HepG2 Attagene TRANS reporter, LXRa transactivation
Chain of Oxysterols receptor LXR-alpha (Homo sapiens) (Q13133 whole entry, looked up, the tested form may be a part): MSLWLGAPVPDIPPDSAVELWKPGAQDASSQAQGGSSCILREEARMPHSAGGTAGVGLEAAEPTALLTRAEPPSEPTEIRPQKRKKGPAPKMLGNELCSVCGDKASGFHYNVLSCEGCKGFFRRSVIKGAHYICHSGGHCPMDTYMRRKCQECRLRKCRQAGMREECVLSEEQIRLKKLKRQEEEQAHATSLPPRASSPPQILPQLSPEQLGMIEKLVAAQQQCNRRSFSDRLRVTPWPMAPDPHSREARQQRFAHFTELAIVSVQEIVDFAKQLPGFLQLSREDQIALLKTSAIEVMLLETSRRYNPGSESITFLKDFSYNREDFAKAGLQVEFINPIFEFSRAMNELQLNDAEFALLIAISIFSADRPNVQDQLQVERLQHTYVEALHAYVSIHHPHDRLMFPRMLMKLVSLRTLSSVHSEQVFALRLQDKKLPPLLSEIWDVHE
In short: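 In this multiplexed TRANS system, compounds act on HepG2 cells carrying GAL4-UAS reporter units and a receptor-GAL4 fusion for 24 h. Induced reporter RNA is amplified, fluorescently labelled and sized by capillary electrophoresis, with DMSO as baseline.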

[7] = ATG_M_06_TRANS: Attagene TRANS-FACTORIAL HepG2 Assay for M06 Transcription Factor (Internal Marker) (AID 2282983); conditions: HepG2 Attagene TRANS M06 internal marker reporter
In short: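 Internal-marker background readout from a multiplexed TRANS reporter system in HepG2; 24 h dosing; mRNA induction quantified by RT-PCR plus capillary electrophoresis fluorescence; DMSO as negative control and baseline.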

[8] = ATG_M_32_TRANS: Attagene TRANS-FACTORIAL HepG2 Assay for M32 Transcription Factor (Internal Marker) (AID 2282984); conditions: HepG2 Attagene TRANS M32 internal marker reporter
In short: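 Capillary electrophoresis of 6-FAM-labelled reporter fragments gives the signal; data fitted for gain over DMSO negative control. Source: HepG2 cells bearing transient multiple reporter transcription units, 24 h exposure.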

[9] = molecular target: Nuclear receptor subfamily 4 group A member 2 (Homo sapiens) (UniProt P43354); test: ATG_NURR1_TRANS: Attagene TRANS-FACTORIAL HepG2 Assay for human Nuclear Receptor Related Protein 1 (NURR1) (AID 2282985); conditions: HepG2 Attagene TRANS reporter, mRNA readout
Chain of Nuclear receptor subfamily 4 group A member 2 (Homo sapiens) (P43354 whole entry, looked up): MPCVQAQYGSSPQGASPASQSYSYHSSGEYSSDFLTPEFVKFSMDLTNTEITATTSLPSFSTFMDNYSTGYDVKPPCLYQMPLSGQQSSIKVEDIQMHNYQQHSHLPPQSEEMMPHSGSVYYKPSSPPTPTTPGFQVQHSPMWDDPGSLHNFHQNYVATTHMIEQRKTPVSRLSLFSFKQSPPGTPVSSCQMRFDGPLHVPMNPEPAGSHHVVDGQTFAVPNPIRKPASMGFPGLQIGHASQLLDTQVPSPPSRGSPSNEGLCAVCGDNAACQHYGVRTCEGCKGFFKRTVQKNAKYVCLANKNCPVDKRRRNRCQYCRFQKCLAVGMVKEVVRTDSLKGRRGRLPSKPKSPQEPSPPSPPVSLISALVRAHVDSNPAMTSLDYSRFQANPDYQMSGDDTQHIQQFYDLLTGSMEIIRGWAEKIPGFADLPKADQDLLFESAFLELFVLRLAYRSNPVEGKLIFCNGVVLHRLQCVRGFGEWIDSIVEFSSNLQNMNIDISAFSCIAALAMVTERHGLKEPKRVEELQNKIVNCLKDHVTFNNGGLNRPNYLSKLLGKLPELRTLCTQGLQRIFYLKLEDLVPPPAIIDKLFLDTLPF
In short: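 HepG2 / transient MRTU transfection / 24 h compound exposure / RT-PCR + CE fluorescence of reporter mRNA / gain-of-signal vs DMSO.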

[10] = molecular target: Transcriptional activator Myb (Homo sapiens) (UniProt P10242); test: ATG_Myb_CIS: Attagene CIS-FACTORIAL HepG2 Assay for human Myeloblastosis (Myb) Proto-Oncogene Transcription Factor (AID 2282986; active = hit-call score of the fitted dose curve at least 0.9, where 1 is the maximum; inactive = score below 0.9); conditions: HepG2 Attagene CIS-FACTORIAL Myb reporter transcription; actives raise or lower the signal
Chain of Transcriptional activator Myb (Homo sapiens) (P10242 whole entry, looked up): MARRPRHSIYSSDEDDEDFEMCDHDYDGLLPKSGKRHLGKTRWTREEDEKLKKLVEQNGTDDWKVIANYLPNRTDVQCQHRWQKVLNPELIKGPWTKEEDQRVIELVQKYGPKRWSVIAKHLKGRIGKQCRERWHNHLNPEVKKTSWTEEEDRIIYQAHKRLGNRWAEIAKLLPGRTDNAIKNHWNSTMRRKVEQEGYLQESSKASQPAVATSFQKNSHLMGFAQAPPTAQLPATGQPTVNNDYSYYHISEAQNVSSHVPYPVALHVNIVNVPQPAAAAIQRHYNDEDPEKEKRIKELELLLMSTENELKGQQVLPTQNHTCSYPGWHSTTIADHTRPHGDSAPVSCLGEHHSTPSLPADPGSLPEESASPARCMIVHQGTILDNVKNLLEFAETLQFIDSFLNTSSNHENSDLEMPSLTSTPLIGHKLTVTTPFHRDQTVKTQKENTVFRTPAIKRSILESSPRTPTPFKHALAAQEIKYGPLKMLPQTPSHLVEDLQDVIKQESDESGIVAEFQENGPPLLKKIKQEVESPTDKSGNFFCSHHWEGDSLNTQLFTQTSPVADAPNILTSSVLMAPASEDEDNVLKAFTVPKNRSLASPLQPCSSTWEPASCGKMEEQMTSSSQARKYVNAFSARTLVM
In short: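 Reporter transcript levels, quantified by fluorescent RT-PCR and capillary electrophoresis, serve as the read-out. Transfected HepG2 cells carrying cis-promoter reporter units are dosed for 24 hours, and curves are fitted bidirectionally against DMSO controls.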

[11] = ATG_TGFb_CIS: Attagene CIS-FACTORIAL HepG2 Assay for human Transforming Growth Factor (TGF) (AID 2282967; active = hit-call score of the fitted dose curve at least 0.9, where 1 is the maximum; inactive = score below 0.9); conditions: HepG2 Attagene CIS TGFb reporter, mRNA transcription; actives raise or lower the signal
In short: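 Readout: fluorescently labeled reporter cDNA fragments resolved by capillary electrophoresis after RT-PCR. Transfected HepG2 cells dosed for 24 h; endogenous TF activity at TGFB1-linked cis element; gain or loss fitted relative to DMSO.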

[12] = ATG_M_19_TRANS: Attagene TRANS-FACTORIAL HepG2 Assay for M19 Transcription Factor (Internal Marker) (AID 2282974); conditions: HepG2 Attagene TRANS-FACTORIAL M19 internal marker reporter
In short: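 Fluorescence of 6-FAM-labelled reporter cDNA fragments, separated by capillary electrophoresis, served as the readout. These derived from HepG2 cells carrying transfected GAL4-UAS reporter units after 24 h dosing, with DMSO as negative control.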

[13] = molecular target: Glucocorticoid receptor (Homo sapiens) (UniProt P04150); test: ATG_GR_TRANS: Attagene TRANS-FACTORIAL HepG2 Assay for human Glucocorticoid Receptor (GR) (AID 2282978); conditions: HepG2 Attagene TRANS GR reporter, mRNA transcription;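 note: activators score as hits since higher reporter transcript over DMSO is fitted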
Chain of Glucocorticoid receptor (Homo sapiens) (P04150 whole entry, looked up, the tested form may be a part): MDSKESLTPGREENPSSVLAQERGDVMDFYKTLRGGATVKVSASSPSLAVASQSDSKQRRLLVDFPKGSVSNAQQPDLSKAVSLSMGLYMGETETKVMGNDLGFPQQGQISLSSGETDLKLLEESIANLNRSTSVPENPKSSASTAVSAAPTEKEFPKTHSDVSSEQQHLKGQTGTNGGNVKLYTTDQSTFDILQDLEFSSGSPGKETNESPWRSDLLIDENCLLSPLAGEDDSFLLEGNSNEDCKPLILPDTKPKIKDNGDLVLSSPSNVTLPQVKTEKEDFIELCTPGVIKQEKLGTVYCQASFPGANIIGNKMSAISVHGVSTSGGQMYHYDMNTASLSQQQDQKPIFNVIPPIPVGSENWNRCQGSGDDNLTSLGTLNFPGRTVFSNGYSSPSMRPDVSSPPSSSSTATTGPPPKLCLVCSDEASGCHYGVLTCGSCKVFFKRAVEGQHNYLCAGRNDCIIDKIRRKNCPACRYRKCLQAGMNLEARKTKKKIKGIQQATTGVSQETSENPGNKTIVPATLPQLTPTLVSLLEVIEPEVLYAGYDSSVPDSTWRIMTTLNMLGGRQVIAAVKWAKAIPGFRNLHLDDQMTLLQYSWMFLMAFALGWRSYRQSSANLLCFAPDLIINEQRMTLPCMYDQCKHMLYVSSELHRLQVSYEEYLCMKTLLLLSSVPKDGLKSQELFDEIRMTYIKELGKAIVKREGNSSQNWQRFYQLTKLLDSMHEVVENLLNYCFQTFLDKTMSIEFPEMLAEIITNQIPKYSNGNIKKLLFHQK
In short: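 Fluorescent capillary-electrophoresis quantitation of reporter mRNA is the readout, taken 24 h after dosing human HepG2 cells carrying transiently transfected GAL4-UAS reporter units activated by chimeric NR-GAL4 fusions; activity scored as induction over DMSO.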

[14] = molecular target: Hepatocyte nuclear factor 4-alpha (Homo sapiens) (UniProt P41235); test: ATG_HNF4a_TRANS: Attagene TRANS-FACTORIAL HepG2 Assay for human Hepatocyte Nuclear Factor 4 alpha (HNF4a) (AID 2282982); conditions: HepG2 HNF4a transactivation reporter, mRNA readout
Chain of Hepatocyte nuclear factor 4-alpha (Homo sapiens) (P41235 whole entry, looked up, the tested form may be a part): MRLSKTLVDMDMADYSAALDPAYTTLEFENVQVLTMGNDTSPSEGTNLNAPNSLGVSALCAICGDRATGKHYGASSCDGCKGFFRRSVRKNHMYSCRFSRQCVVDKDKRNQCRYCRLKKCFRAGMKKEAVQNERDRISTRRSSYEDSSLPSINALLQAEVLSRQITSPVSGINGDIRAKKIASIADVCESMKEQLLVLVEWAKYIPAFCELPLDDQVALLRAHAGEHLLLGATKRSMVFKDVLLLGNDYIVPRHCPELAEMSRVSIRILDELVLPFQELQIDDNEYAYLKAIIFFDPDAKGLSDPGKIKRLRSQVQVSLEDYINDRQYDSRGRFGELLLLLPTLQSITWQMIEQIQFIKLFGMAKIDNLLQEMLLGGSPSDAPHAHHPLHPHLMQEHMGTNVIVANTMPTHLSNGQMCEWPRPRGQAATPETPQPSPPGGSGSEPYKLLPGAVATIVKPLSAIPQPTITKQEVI
In short: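 Gain-of-signal mRNA induction, relative to DMSO vehicle, was read after 24 h compound treatment of HepG2 cells bearing transfected GAL4-UAS reporters. Detection used RT-PCR, 6-FAM primer extension and capillary electrophoresis.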

[15] = ATG_VDRE_CIS: Attagene CIS-FACTORIAL HepG2 Assay for human Vitamin D Receptor Element (VDRE) (AID 2282968; active = hit-call score of the fitted dose curve at least 0.9, where 1 is the maximum; inactive = score below 0.9); conditions: HepG2 VDRE cis-reporter transcription, actives raise or lower the signal
In short: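 Cell-based multiplexed reporter format in human liver HepG2 cells, 24 h post-dose. Fluorescence from capillary electrophoresis of reporter cDNA gives the signal, with DMSO as negative control and baseline.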

[16] = molecular target: Estrogen-related receptor gamma (Homo sapiens) (UniProt P62508); test: ATG_ERRg_TRANS: Attagene TRANS-FACTORIAL HepG2 Assay for human Estrogen-Related Receptor gamma (ERRg) (AID 2282977); conditions: HepG2 Attagene TRANS reporter, ERRg transactivation;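 note: hits increase reporter signal over DMSO so potencies reflect activators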
In short: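 Transient HepG2 transfectants, 24 h compound exposure, GAL4-UAS reporter mRNA by RT-PCR/6-FAM labelling/capillary electrophoresis; positive direction vs DMSO.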

[17] = molecular target: Nuclear receptor subfamily 1 group I member 3 (Homo sapiens) (UniProt Q14994); test: ATG_CAR_TRANS: Attagene TRANS-FACTORIAL HepG2 Assay for human Constitutive Androstane Receptor (CAR) (AID 2282969); conditions: HepG2 Attagene TRANS-FACTORIAL CAR reporter;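 note: activators raise reporter mRNA above DMSO so AC50 marks induction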
Chain of Nuclear receptor subfamily 1 group I member 3 (Homo sapiens) (Q14994 whole entry, looked up, the tested form may be a part): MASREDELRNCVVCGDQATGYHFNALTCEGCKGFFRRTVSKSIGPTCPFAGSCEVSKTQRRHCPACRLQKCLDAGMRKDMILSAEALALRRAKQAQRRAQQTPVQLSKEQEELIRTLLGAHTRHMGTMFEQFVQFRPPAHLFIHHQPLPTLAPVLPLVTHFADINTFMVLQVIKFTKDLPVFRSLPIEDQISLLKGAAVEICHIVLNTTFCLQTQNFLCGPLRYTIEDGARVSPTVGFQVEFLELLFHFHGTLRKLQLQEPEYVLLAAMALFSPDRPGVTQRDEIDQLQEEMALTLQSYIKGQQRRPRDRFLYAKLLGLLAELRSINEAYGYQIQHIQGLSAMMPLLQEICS
In short: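 HepG2 cells transiently transfected with GAL4-UAS reporter units; TRANS format reads activity of exogenous chimeric NR-Gal4 protein. After 24 h dosing, reporter mRNA quantified by RT-PCR, 6-FAM labelling and capillary electrophoresis; gain of signal fitted against DMSO.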

[18] = molecular target: Steroid hormone receptor ERR1 (Homo sapiens) (UniProt P11474); test: ATG_ERRa_TRANS: Attagene TRANS-FACTORIAL HepG2 Assay for human Estrogen-Related Receptor alpha (ERRa) (AID 2282971); conditions: HepG2 Attagene TRANS reporter, ERRa transactivation
Chain of Steroid hormone receptor ERR1 (Homo sapiens) (P11474 whole entry, looked up, the tested form may be a part): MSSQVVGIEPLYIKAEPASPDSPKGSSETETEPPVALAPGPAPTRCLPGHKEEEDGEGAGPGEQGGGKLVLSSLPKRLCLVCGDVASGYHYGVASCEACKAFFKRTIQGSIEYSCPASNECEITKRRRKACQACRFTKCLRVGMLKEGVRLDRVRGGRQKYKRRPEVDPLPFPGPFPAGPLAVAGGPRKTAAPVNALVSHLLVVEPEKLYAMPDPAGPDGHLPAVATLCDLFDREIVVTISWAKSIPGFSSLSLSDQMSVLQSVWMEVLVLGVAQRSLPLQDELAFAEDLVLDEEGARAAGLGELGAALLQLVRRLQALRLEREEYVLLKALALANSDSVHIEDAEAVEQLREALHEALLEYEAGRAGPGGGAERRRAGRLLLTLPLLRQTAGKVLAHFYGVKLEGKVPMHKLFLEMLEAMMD
In short: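 Signal gain relative to DMSO for an ERRa-Gal4 chimeric receptor, read as reporter mRNA by RT-PCR/capillary electrophoresis. Human HepG2 liver cells, transient multiplex reporter transfection, 24 h chemical exposure.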

[19] = molecular target: Oxysterols receptor LXR-beta (Homo sapiens) (UniProt P55055); test: ATG_LXRb_TRANS: Attagene TRANS-FACTORIAL HepG2 Assay for human Liver X Receptor beta (LXRb) (AID 2282981); conditions: HepG2 Attagene TRANS GAL4-LXRb reporter, mRNA
In short: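 Gain-of-signal mRNA reporter endpoint, DMSO as negative control. Transiently transfected HepG2 cells carrying the NR-Gal4 chimera and GAL4-UAS reporter units were treated 24 h; transcripts quantified by RT-PCR and capillary electrophoresis fluorescence.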

[20] = molecular target: Bile acid receptor (Homo sapiens) (UniProt Q96RI1); test: ATG_FXR_TRANS: Attagene TRANS-FACTORIAL HepG2 Assay for Farnesoid X Receptor (FXR) (AID 2282979); conditions: HepG2 Attagene TRANS FXR-GAL4 reporter transcription;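 note: hits raise reporter mRNA above DMSO so AC50 marks FXR activation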
In short: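 After 24 h chemical treatment of transfected HepG2 cells, GAL4-UAS reporter transcripts driven by an exogenous FXR-GAL4 fusion were measured by RT-PCR and capillary electrophoresis. Increases over DMSO were fitted.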

C=C(C)C1CC=C(C)CC1 (configuration not stated)
outcome [1]: inactive | outcome [2]: inactive | outcome [3]: inactive | outcome [4]: inactive | outcome [5]: inactive | outcome [6]: inactive | outcome [7]: inactive | outcome [8]: inactive | outcome [9]: inactive | outcome [10]: inactive

CO[Si](CCCS)(OC)OC
outcome [1]: inactive | outcome [2]: inactive | outcome [11]: inactive | outcome [3]: inactive | outcome [12]: inactive | outcome [5]: inactive | outcome [13]: inactive | outcome [14]: inactive | outcome [8]: inactive

CCOC(=O)CC(=O)c1ccccc1
outcome [1]: inactive | outcome [2]: inactive | outcome [15]: inactive | outcome [4]: inactive | outcome [12]: inactive | outcome [5]: inactive | outcome [13]: inactive

CO[Si](C)(C)OC
outcome [1]: inactive | outcome [2]: inactive | outcome [3]: inactive | outcome [4]: inactive | outcome [12]: inactive | outcome [5]: inactive | outcome [16]: inactive | outcome [13]: inactive | outcome [14]: inactive | outcome [7]: inactive | outcome [8]: inactive | AC50 [10]: 151 µM (active)

C=CC(=O)OCCCCCCCCCC
outcome [1]: inactive | outcome [2]: inactive | outcome [15]: inactive | outcome [17]: inactive | outcome [3]: inactive | outcome [18]: inactive | outcome [4]: inactive | outcome [12]: inactive | outcome [13]: inactive | outcome [6]: inactive | outcome [8]: inactive | outcome [9]: inactive | outcome [10]: inactive

C=C(C)OC(C)=O
outcome [1]: inactive | outcome [2]: inactive | outcome [15]: inactive | outcome [17]: inactive | outcome [3]: inactive | outcome [18]: inactive | outcome [12]: inactive | outcome [16]: inactive | outcome [13]: inactive | outcome [6]: inactive | outcome [19]: inactive | outcome [14]: inactive | outcome [7]: inactive | outcome [8]: inactive | outcome [10]: inactive

C=CCOC(=O)c1ccc(C(=O)OCC=C)c(C(=O)OCC=C)c1
outcome [1]: inactive | outcome [2]: inactive | AC50 [15]: 41.6 µM (active) | outcome [4]: inactive | outcome [12]: inactive | outcome [13]: inactive | outcome [6]: inactive | outcome [7]: inactive | outcome [10]: inactive

CC(C)C(=O)OCCc1ccccc1
outcome [1]: inactive | outcome [2]: inactive | outcome [15]: inactive | outcome [3]: inactive | outcome [4]: inactive | outcome [12]: inactive | outcome [5]: inactive | outcome [20]: inactive | outcome [6]: inactive | outcome [7]: inactive | outcome [8]: inactive | outcome [9]: inactive
